Screening results: PubChem, several laboratories
Shown are actives, neighbours in structure and some others; about 12% of the full set was active somewhere.
WT yeast gro inh = growth inhibition of WT yeast, mitochondrial fusion screen. actives 2.1% (n = 190,000). inhibition, % at 10 µM. mitochondrial fusion phenotypic screen, WT strain; in the data active = inhibition above about 58%; tested in S. cerevisiae
Cl transport mod = KCC2 (human) Cl- transport modulation; KCC2 cells, thallium flux FluoZin-2 fluorescence; actives 2.2% (n = 190,000); B-score of Tl+ flux slope (higher = more flux/activation; lower = inhibition) at 10 µM; Q9H2X9; AID 1456;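 active = thallium flux slope and its plate-corrected score both differing from the plate sample mean at a set confidence after two filtering rounds, in either direction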;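 also: slope of fluorescence scaled to starting intensity during 10 to 20 s after thallium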
Target sequence (Q9H2X9 whole entry, looked up): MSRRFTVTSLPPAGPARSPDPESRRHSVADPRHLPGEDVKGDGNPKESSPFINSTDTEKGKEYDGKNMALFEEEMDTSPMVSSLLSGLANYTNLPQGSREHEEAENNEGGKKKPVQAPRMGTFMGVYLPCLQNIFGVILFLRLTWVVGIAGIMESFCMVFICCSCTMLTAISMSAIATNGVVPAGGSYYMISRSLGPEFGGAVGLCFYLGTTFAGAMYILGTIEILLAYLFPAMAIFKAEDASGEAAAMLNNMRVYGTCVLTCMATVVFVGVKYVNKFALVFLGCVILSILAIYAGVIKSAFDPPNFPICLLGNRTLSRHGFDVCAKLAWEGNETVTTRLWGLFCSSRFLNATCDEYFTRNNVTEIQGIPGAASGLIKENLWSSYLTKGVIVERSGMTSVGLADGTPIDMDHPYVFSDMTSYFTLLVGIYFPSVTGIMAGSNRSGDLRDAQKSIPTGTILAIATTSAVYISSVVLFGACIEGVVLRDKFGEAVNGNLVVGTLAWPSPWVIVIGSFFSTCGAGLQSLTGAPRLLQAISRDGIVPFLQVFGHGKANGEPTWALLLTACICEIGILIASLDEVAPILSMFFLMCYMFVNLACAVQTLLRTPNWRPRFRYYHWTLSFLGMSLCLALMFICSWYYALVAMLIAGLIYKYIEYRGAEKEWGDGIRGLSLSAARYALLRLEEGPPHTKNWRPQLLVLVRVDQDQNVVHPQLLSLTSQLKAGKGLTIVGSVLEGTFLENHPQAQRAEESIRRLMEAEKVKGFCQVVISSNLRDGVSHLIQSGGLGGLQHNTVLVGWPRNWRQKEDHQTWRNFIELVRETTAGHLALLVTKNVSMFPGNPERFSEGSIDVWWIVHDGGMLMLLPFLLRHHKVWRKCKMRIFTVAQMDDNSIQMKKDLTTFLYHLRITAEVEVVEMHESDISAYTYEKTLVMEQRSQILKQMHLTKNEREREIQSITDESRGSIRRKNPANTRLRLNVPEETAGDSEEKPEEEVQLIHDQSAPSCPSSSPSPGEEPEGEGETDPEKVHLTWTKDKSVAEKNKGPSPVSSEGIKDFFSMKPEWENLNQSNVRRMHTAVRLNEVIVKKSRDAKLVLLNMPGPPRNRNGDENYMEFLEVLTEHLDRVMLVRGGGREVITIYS
Insulin prom inh = TRM-6 insulin promoter activity inhibition; TRM-6 cells (human fetal islet line), insulin promoter-eGFP reporter, imaging; reporter expression induced with tamoxifen; inhibition, % at 2 µM; actives 0.9% (n = 130,000); AID 1273;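 active = inhibition above the mean plus 3 SD, with well images judged a real hit on visual review, cut at about 60% in these data, passing the limit was not always enough; inconclusive = inhibition over the cutoff but images rejected on review; inactive = inhibition not above the cutoff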
ROMK mod = human ROMK K+ channel modulation, primary screen; Tet-inducible ROMK, thallium flux fluorescence; actives lie on both sides; B-score at 10 µM; actives 2% (n = 130,000);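 active = signal ratio slope over the read window, or its plate-corrected B-score, at least 3 SD from the plate mean, either direction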;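 also: B-score of the F/F0 ratio slope over 7 to 12 s after thallium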
Ins promoter up = MIN6 insulin promoter up-regulation; MIN6 insulin promoter-GFP reporter, high-content imaging; stronger effect = higher value; z-score at 5 µM; actives 0.3% (n = 190,000);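 active = z-score above 3 at 5 µM with at least 500 cells counted in the well; inconclusive = wells under 500 cells, flagged as cytotoxic or low count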
L major viab = Leishmania major promastigote growth inhibition. actives 9% (n = 200,000). Leishmania major promastigotes, resazurin fluorescence viability. AID 1063. inhibition, % at 10 µM; in the data active = inhibition above about 50%;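 also: promastigotes grown with compound for 44 hours at 28 °C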
Starred values were filed as active, the others as inactive; ? = inconclusive; . = no result given.

SMILES	WT yeast gro inh	Cl transport mod	Insulin prom inh	ROMK mod	Ins promoter up	L major viab
O=C(O)[C@H](Cc1ccccc1)NC(=O)N1CCN(c2ccccc2)CC1	.	3.9	.	.	-0.31	.
O=[N+]([O-])c1ccc(-c2cc(-c3ccc(Cl)cc3)n[nH]2)cc1	-8	.	-62	.	-0.11	-1
Cc1cc(Oc2nc3c(C)cccn3c(=O)c2/C=C(\C#N)S(=O)(=O)c2ccc(Cl)cc2)ccc1Cl	29	0.8	.	.	-1.5	80*
Cc1cc(C(=O)COC(=O)c2ccc(N)c([N+](=O)[O-])c2)c(C)n1Cc1ccc2c(c1)OCO2	.	0.9	.	.	-0.64	.
COc1ccccc1CNC(=O)[C@@H]1CCCN1S(=O)(=O)c1ccc(C)cc1	-14	-0.94	.	0.18	0.19	5
CCn1c(-c2cccnc2Cl)nc2ccccc21	4	.	0	.	-0.21	0
CCOC(=O)/C(=N\Nc1ccccc1Cl)N1CC(C)OC(C)C1 (stereo not drawn)	.	-1.3	.	.	-0.31	.
CCSc1nc(C)c(C(C)=O)cc1C#N	-5	-0.15	-64	0.38	.	-7
O=C(Cc1c[nH]c2ccccc12)OCC(=O)c1ccccc1	44	-0.72	22	.	0.76	-5
CS(=O)(=O)N(CC(=O)Nc1ccccc1C(=O)N1CCCC1)c1ccc2c(c1)OCO2	5	0.57	-38	0.78	1.1	-5
O=S(=O)(NC1CCCC1)c1ccc(S(=O)(=O)N2CCCN(Cc3ccccc3)C2)cc1	-10	-0.27	.	.	0.83	84*
COc1ccc(-c2noc(N(C)CC(=O)Nc3cccc(C(F)(F)F)c3)n2)cc1	65*	0.38	0	.	0.33	2
COc1cc(C(=O)N(Cc2cc3cc(C)ccc3[nH]c2=O)CC2CCCO2)cc(OC)c1OC (stereo not drawn)	12	0.055	23	0.54	-0.72	0
CN(C)c1ncc(S(=O)(=O)c2ccc(Cl)cc2)c(-c2ccccc2)n1	5	-2.2	.	.	-3.1	-4
CN(Cc1ccccc1)S(=O)(=O)c1cn(C)cn1	.	0.16	.	.	-0.05	.
O=C(CSCc1ccc(Br)cc1)Nc1ccc(S(=O)(=O)N2CCOCC2)cc1	6	.	.	-0.65	0	100*
COc1ccc(C(=O)Nc2nc(-c3ccc([N+](=O)[O-])cc3)c(-c3ccccc3)s2)cc1	.	0.68	40	.	.	68*
Cc1ccc(C)c(Cn2c(=O)n(CCCC(=O)NCc3ccco3)c(=O)c3sccc32)c1	-6	-1.3	-10	1.1	-0.66	5
O=C(/C=C/c1ccc([N+](=O)[O-])cc1)c1cccs1	.	-0.1	.	.	-1.4	.
O=C(NC12CC3CC(CC(C3)C1)C2)C1CC(=O)N(c2ccc(Br)cc2)C1 (stereo not drawn)	6	0.75	-46	.	-0.91	-4
CC1(C)CC(=O)C2=C(C1)N(c1ccc(F)cc1)C(=O)C2(NC(=O)c1ccccc1)C(F)(F)F (stereo not drawn)	-11	-0.0026	19	0.58	0.21	-3
Cc1ccc(COc2ccccc2C(=S)N2CCCC2)cc1	61*	-0.54	.	-0.32	-1.5	76*
CCOC(=O)c1c(-c2ccc(C)cc2)csc1NC(=O)CCN1CCOCC1	36	-0.017	-9	-0.035	-0.32	97*
CSc1nc2nccc(-c3ccc(-c4ccccc4)cc3)n2n1	-13	0.72	36	1.3	-0.53	-2
CCOC(=O)N1CCN(CC(O)COc2ccccc2C(C)(C)C)CC1 (stereo not drawn)	18	0.04	42	0.17	0.1	0
SMILES	WT yeast gro inh	Cl transport mod	Insulin prom inh	ROMK mod	Ins promoter up	L major viab
C/C(=N\N1CCN(Cc2ccc(Cl)cc2)CC1)c1ccc([N+](=O)[O-])cc1	.	-0.51	.	.	.	.
COC(=O)C1=C(C)N(c2cc(Cl)cc(Cl)c2)C(=O)C1	-5	.	.	.	-0.34	87*
Cc1[nH]c2ccccc2c1/C=C(\C#N)C(=O)NC(C)c1ccccc1 (stereo not drawn)	85*	0.97	21	-0.14	-0.94	1
O=C(NCCN1CCOCC1)c1cc2cc([N+](=O)[O-])ccc2s1	11	0.97	.	0.16	0.38	66*
Cc1ccc(CNC(=O)CCNC(=O)c2ccco2)cc1	95*	0.053	29	.	0.86	-5
CC(/C=N/n1c(-c2ccco2)n[nH]c1=S)=C\c1ccccc1	73*	13*	.	.	0.29	-10
O=C(CSc1nnc(-c2ccncc2)n1Cc1ccccc1)NC1CCCc2ccccc21 (stereo not drawn)	-1	-0.024	-24	-1.3	-0.06	83*
COc1ccc(CSc2nncn2C)cc1F	-9	0.77	.	-0.16	0.6	-4
CCOC(=O)c1c(NC(=O)COC)sc2c1CCCC2	-8	.	-12	.	-0.38	5
COc1cc(/C=C2\SC(=S)N(Nc3ccccc3)C2=O)ccc1O	86*	0.26	3	.	0.14	48
Brc1cnc(N2CCCCC2)nc1N1CCOCC1	59*	.	34	-0.58	-0.27	-2
CCN(CC)CCNC(=O)c1c(O)c2cc(OC)c(OC)cc2[nH]c1=O	-10	1.3	30	0.96	0.2	79*
CC1=CC(C)(C)N2C(=O)C3(SCC(=O)N3c3ccc(F)cc3)c3cc(C)cc1c32 (stereo not drawn)	29	.	-33	-1.1	-0.48	92*
CCn1c(SCC(=O)N2c3ccccc3CC2C)nnc1-c1ccco1 (stereo not drawn)	.	-0.28	-45	.	.	0
O=C1CCCC(=O)N1c1ccc(N2CCN(c3ccccc3)CC2)c([N+](=O)[O-])c1	-18	0.96	-27	0.25	-0.21	-8
O=C(CN1CCN(C2CCCCC2)CC1)NCCC1=CCCCC1	4	.	-21	-0.91	0.77	94*
O=C(CNC(=S)NC(=O)c1ccc(Cl)cc1)c1ccccc1	-16	1.8	19	.	0.17	88*
Cc1cc(C)nc(SCc2csc(N)n2)n1	3	1.6	25	-0.88	1.6	-1
Cc1cc2c(cc(C(=O)OC(C(=O)NCc3ccco3)C(C)C)n2C)o1 (stereo not drawn)	4	0.069	-9	.	-0.2	99*
COc1cc(C(=O)Nc2nc(-c3ccc(C)cc3)cs2)ccc1OCC(=O)N1CCOCC1	13	0.028	-12	.	-0.13	95*
CCOC(=O)c1sc(-c2ccccc2)cc1N	.	0.095	22	0.78	1.3	-4
O=C(O)c1ccccc1C(=O)NNc1ccc(Cl)cc1	72*	.	28	.	.	30
Cc1ccc(C(C(=O)NCc2ccco2)N(C(=O)CNC(=O)c2cccs2)c2ccc(C)cc2)cc1 (stereo not drawn)	-1	.	-25	.	.	-5
CCOC(=O)N1CCN(S(=O)(=O)c2ccc(C(=O)Nc3nnc(CC)o3)cc2)CC1	-7	0.2	-18	0.082	0.56	59*
O=C1c2ccccc2NC(c2ccccc2)N1Cc1ccco1 (stereo not drawn)	-9	-1.4	.	.	-0.05	5
Cc1cccc(NCc2ccc(O)c3ncccc23)c1C	8	0.24	.	0.51	-1.4	8
